Results: the supplement of paper PMC3334620
Over roughly 33,000 sequences, “E-score (-0.5 to 0.5)” has its median near -0.035; the highest 2% begin near 0.35. The full list was thinned out, with the highest values kept by preference.

What follows are sequences tested against T1, Pdr3 (UniProt P33200) (assay: PBM E-score (8-mer binding enrichment) (E-score (-0.5 to 0.5)); higher = stronger / more preferred TF binding). Details: protein concentration: 200 nM; construct: GST-full length.
T1 sequence: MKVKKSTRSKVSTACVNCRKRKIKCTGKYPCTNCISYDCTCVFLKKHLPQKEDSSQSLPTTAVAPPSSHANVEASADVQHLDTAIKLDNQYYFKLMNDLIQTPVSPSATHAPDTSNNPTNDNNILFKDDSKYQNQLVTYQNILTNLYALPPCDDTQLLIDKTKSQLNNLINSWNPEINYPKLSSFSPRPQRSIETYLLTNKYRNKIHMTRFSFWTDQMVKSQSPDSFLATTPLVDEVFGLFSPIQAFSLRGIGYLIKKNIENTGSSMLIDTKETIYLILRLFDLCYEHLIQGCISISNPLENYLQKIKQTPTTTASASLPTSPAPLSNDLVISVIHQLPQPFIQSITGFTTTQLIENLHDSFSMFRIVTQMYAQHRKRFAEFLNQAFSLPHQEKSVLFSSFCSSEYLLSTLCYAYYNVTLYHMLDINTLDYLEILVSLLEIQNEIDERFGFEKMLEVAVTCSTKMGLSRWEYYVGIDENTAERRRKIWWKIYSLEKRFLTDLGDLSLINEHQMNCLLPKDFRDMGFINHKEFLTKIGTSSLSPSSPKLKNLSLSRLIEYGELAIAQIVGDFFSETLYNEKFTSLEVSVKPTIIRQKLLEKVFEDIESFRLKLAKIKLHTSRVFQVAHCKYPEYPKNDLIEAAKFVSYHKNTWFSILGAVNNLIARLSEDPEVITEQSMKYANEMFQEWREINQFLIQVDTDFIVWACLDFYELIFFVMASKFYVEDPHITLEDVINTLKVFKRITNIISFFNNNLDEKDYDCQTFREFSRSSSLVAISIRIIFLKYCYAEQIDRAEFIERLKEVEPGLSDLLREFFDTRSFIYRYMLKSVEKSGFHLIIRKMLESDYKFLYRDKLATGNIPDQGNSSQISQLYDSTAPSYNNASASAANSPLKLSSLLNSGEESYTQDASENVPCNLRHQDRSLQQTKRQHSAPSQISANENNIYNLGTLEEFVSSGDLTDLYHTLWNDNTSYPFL
Method in brief: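 GST-tagged yeast TFs (full-length or DNA-binding domain) were made by PURExpress in vitro transcription/translation and applied at about 100-200 nM to universal all-10-mer Agilent arrays. The arrays were made double-stranded by primer extension, on fresh or once-stripped slides. Bound protein was detected with fluorescent anti-GST, and scans were normalised with masliner. Each ungapped eight-base word, pooled with its reverse complement, received an E-score (modified Wilcoxon-Mann-Whitney statistic) from the Universal PBM Analysis Suite.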

| Sequence | PBM E-score |
| --- | --- |
| GTCCGGTA | 0.181 |
| CCGAACAG | 0.0662 |
| CAGATAGC | -0.0206 |
| AAGAGTTC | -0.178 |
| AGATCGGC | 0.134 |
| ACTCCGCT | 0.14 |
| AGCGCGGC | 0.107 |
| ACGGGACA | 0.311 |
| CTCCGGCA | 0.34 |
| GCGTTGCC | 0.126 |
| ACCCGGAT | 0.31 |
| ACCGGACC | 0.297 |
| AGCCGAGC | 0.267 |
| ATCCTGGC | -0.0357 |
| CGGCGGAG | 0.372 |
| ACGGGATA | 0.38 |
| CCACGTGA | -0.0844 |
| AGCACGAG | 0.0609 |
| GAATCTCC | 0.225 |
| CGGCGCCG | 0.463 |
| AACGAGAA | -0.0948 |
| GCTATTCA | 0.0956 |
| GAGGCGAA | 0.0545 |
| GCGGAATA | 0.398 |
| AGCCGCGA | 0.187 |

| Sequence | PBM E-score |
| --- | --- |
| TAGCGGCA | 0.107 |
| GTCTAGGA | -0.256 |
| CAGAACAA | 0.0215 |
| CGGAAATA | 0.45 |
| CGCTGGAC | -0.075 |
| CACGGGAA | 0.223 |
| ATGGATAC | -0.0299 |
| GAACTAGC | -0.00564 |
| CGGTACCA | 0.0596 |
| CAAGGAAC | 0.161 |
| ATGTACCG | -0.0139 |
| CCCAGAGA | -0.223 |
| CGGTGTAG | -0.0315 |
| CGGATTCC | 0.454 |
| TGGATAAA | 0.103 |
| GAGGAAGA | 0.0527 |
| ACCCCGTA | 0.006 |
| AATCGGAA | 0.445 |
| CCGGATAA | 0.396 |
| ACTTTCGA | -0.0188 |
| GCCCCGGA | 0.41 |
| ATCTTCGA | -0.115 |
| CCTCCGCC | 0.169 |
| CGACGGAG | 0.331 |
| CCTAGATC | -0.201 |

| Sequence | PBM E-score |
| --- | --- |
| CTCCGGCC | 0.0522 |
| CACGTGGA | -0.0333 |
| AGCGGGGA | 0.0517 |
| AGAGGAAC | -0.066 |
| GGACAACC | 0.0553 |
| AGCTCTGC | -0.217 |
| ATAACTGA | 0.00191 |
| TGGCGAAA | -0.0244 |
| AAGCCTGT | 0.028 |
| ATATTCCG | 0.426 |
| GCAGACAA | 0.0426 |
| GACGGAAC | 0.475 |
| ACCGGAGA | 0.353 |
| CGGGACAG | 0.359 |
| AGGGAAAT | -0.115 |
| GGGAAGCA | -0.0013 |
| CCCAGGGG | -0.115 |
| CGCGGCGC | 0.398 |
| ATAAGCAG | -0.127 |
| ATAATCAT | 0.0794 |
| ACGCGCGC | 0.238 |
| CATGTTTA | -0.0824 |
| CAGGGCAA | 0.0442 |
| ACTGAGCG | -0.185 |
| CCGGAATC | 0.471 |

| Sequence | PBM E-score |
| --- | --- |
| ACCTTCCG | 0.394 |
| CTGATGCA | 0.0307 |
| CACGGGCC | 0.196 |
| ATGCGCAT | 0.165 |
| ACGATTTC | 0.051 |
| ATGCAAGC | -0.0447 |
| ATCTCAGG | 0.00088 |
| CTTCCGCC | 0.336 |
| GGATCGAA | 0.133 |
| CCCGGGCG | 0.421 |
| CCCGTCGA | 0.215 |
| CCGGACCG | 0.378 |
| CCGCACTA | 0.241 |
| CCCACGGA | 0.424 |
| ACTTCCGC | 0.385 |
| GTCCGTAA | 0.191 |
| CCCACCGG | 0.248 |
| ACTGGAGC | -0.056 |
| AGCCGGTA | 0.199 |
| ATTGCGGA | 0.328 |
| GCTACTGA | 0.00622 |
| CCATCCCG | 0.31 |
| TCCGATAA | 0.289 |
| GCTTTAGA | -0.238 |
| CCGGATCG | 0.391 |

| Sequence | PBM E-score |
| --- | --- |
| ATTGGGCA | -0.131 |
| AGCCGGTG | 0.187 |
| AATGGAGG | 0.0106 |
| TAGGGTGA | 0.00768 |
| TCCGGGAA | 0.386 |
| CCGGAAGA | 0.403 |
| ACCTCTTC | -0.0577 |
| AAGGAACG | 0.00917 |
| GACTAGAA | -0.203 |
| CTGCCGGA | 0.32 |
| AGGATCCG | 0.301 |
| TCCCGTAA | 0.0877 |
| ACGGGGAA | 0.204 |
| ACGGCCGA | 0.293 |
| GTTCCAAA | -0.00321 |
| ACTCCATA | -0.0901 |
| TTGGGAAA | 0.0633 |
| CCGCGCGG | 0.473 |
| ACGGACCT | 0.275 |
| AACCCCGG | 0.312 |
| TGGCGGAA | 0.359 |
| CACCATAA | -0.109 |
| CGGGACCG | 0.373 |
| AGGGGCAC | -0.293 |
| CTTGTTCC | 0.207 |

| Sequence | PBM E-score |
| --- | --- |
| AAGCGGAG | 0.0882 |
| AATCGACG | 0.058 |
| ACTCCGGC | 0.315 |
| GGAACCTA | 0.3 |
| AGTTCTGG | -0.0246 |
| AGCTCCGA | 0.239 |
| GATCGGGA | 0.171 |
| GGCGGTAA | 0.326 |
| CTGGAACA | 0.117 |
| AACCCGGT | 0.258 |
| ACTTTCCT | -0.151 |
| CTGGTCTA | -0.254 |
| AAATCCAT | 0.17 |
| CCGAATCC | 0.336 |
| ATCCGTGG | 0.428 |
| CAACTAGA | -0.0997 |
| CACGGACC | 0.378 |
| AACGGACC | 0.303 |
| CGGCATTA | 0.357 |
| GCGTTAGC | -0.213 |
| CCACTGCA | -0.0534 |
| AGGAAGCG | 0.0228 |
| CTTCGCCC | 0.0168 |
| GGGGGAGA | -0.00585 |
| CGCCACAA | -0.0528 |

| Sequence | PBM E-score |
| --- | --- |
| AACGGCTT | 0.0106 |
| GCACCGGC | 0.146 |
| GTATCTAA | 0.0522 |
| TAATCGGA | 0.324 |
| GTTGCGGA | 0.236 |
| GATTCCAA | -0.0548 |
| ATCCGGGC | 0.386 |
| AGATCCAG | 0.112 |
| CGGAACGA | 0.464 |
| CCTGCAGA | -0.0209 |
| ACGGATAT | 0.305 |
| CTTTCCGC | 0.384 |
| ATGGAAGC | 0.179 |
| CCGGAAGG | 0.421 |
| TCGGGACA | 0.167 |
| AGTTTCCG | 0.452 |
| AGGGAACT | 0.0568 |
| CCCCGGAG | 0.355 |
| CGCCTCAC | 0.152 |
| CCCGACCA | 0.155 |
| CCACCCCG | 0.165 |
| CCGGGCCC | 0.345 |
